Test results from PubChem BioAssay (EPA / NIEHS).
The source holds several records for some structures; these can differ, active in one and inactive in another. Activity calls are given as the source filed them. Rule for the calls: active = hit-call score of the fitted dose curve at least 0.9, where 1 is the maximum; inactive = score below 0.9.

Test: ATG_M_61_CIS: Attagene CIS-FACTORIAL HepG2 Assay for M61 Transcription Factor (Internal Marker) (AID 2282937)
Conditions: HepG2 Attagene CIS-FACTORIAL M61 internal marker reporter; actives raise or lower the signal
Outline: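 Readout: fluorescent reporter mRNA fragments resolved by capillary electrophoresis after RT-PCR. Transiently transfected human HepG2 cells carried MRTU constructs reporting endogenous TF activity; 24 h chemical exposure; gain or loss of signal fitted relative to DMSO.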
With `COc1cccc(C=O)c1` the outcome was “inactive”.
For `COc1ccc(OC)c(C=O)c1`, the outcome was “inactive”.
In the case of `COc1cc2c(cc1OC)[C@@]13CCN4CC5=CCO[C@H]6CC(=O)N2[C@H]1[C@H]6[C@H]5C[C@H]43`, the outcome is reported as “inactive”.
For `ClC1=C(Cl)[C@]2(Cl)[C@@H]3[C@@H](Cl)[C@@H](Cl)C[C@@H]3[C@@]1(Cl)C2(Cl)Cl`, the outcome was “inactive”.
With `CC(C)(C)c1cc(O)ccc1O` the outcome was “inactive”.
In the case of `O=C(O)C(F)(F)C(F)(F)C(F)(F)C(F)(F)C(F)(F)C(F)(F)F`, the outcome is reported as “inactive”.
For `CC(C)(OO)c1ccccc1`, the outcome was “inactive”.
For `CCOP(=S)(OCC)Oc1ccc(S(C)=O)cc1` (centres undefined), the outcome was “inactive”.
In the case of `C[C@]12CCC(=O)C[C@@H]1CC[C@@H]1[C@@H]2CC[C@]2(C)[C@@H](O)CC[C@@H]12`, the outcome is reported as “inactive”.
For `CC(C)(C)CC(C)(C)c1ccc(O)cc1`, the outcome was “inactive”.
For `CN(C)N=O`, the outcome was “inactive”.
With `CCN1CCC2(CC1)COc1cc3c(cc12)N(C(=O)c1ccc(-c2ccc(-c4nnc(C)o4)cc2C)cc1)CC3` the outcome was “inactive”.
For `ClCC(Cl)CCl`, the outcome was “inactive”.
In the case of `O=C1C2(Cl)C3(Cl)C4(Cl)C(Cl)(Cl)C5(Cl)C3(Cl)C1(Cl)C5(Cl)C24Cl` (centres undefined), the outcome is reported as “inactive”.
With `[O-][Cl+2]([O-])O` the outcome was “inactive”.
In the case of `O=C/C=C/c1ccccc1`, the outcome is reported as “inactive”.
With `CCC(C)c1cccc(C(C)CC)c1O` (centres undefined) the outcome was “inactive”.
For `CC(C)(c1ccc(OCC2CO2)cc1)c1ccc(OCC2CO2)cc1` (centres undefined), the outcome was “inactive”.
For `COP(=S)(OC)Oc1cc(Cl)c(Cl)cc1Cl`, the outcome was “inactive”.
With `O=C(c1ccccc1)C(Cl)Cl` the outcome was “inactive”.
With `C[C@@H]1C[C@@H]([C@H](O)CC2CC(=O)NC(=O)C2)C(=O)[C@@H](C)C1` the outcome was “inactive”.
In the case of `c1ccc(N=NNc2ccccc2)cc1`, the outcome is reported as “inactive”.
For `CC(C#N)CCC#N` (centres undefined), the outcome was “inactive”.
In the case of `C(=NC1CCCCC1)=NC1CCCCC1`, the outcome is reported as “inactive”.
For `O=c1[nH]c(=O)[nH]c(=O)[nH]1`, the outcome was “inactive”.
With `Cl/C=C/Cl` the outcome was “inactive”.
With `Cc1ccc(N)cc1Cl` the outcome was “inactive”.
With `C[C@]12CC[C@H](O)CC1=CC[C@@H]1[C@@H]2CC[C@]2(C)C(=O)CC[C@@H]12` the outcome was “inactive”.
In the case of `CCCCCCCCc1ccc(O)cc1`, the outcome is reported as “inactive”.
With `CCSC(C)CC1CC(=O)C(C(CC)=NOC/C=C/Cl)=C(O)C1` (centres undefined) the outcome was “inactive”.
With `O=C(O)C(F)(F)C(F)(F)C(F)(F)C(F)(F)C(F)(F)C(F)(F)C(F)(F)C(F)(F)C(F)(F)C(F)(F)F` the AC50 was 76.2 µM (active) and the outcome was “inactive”.
With `CC(C)c1cccc(C(C)C)c1O` the outcome was “inactive”.
For `CC(C)c1ccc(CO)cc1`, the outcome was “inactive”.
In the case of `CC1(C)Cc2cccc(O)c2O1`, the outcome is reported as “inactive”.
For `CCOP(=O)(CN(CCO)CCO)OCC`, the outcome was “inactive”.
With `N#Cc1ccccn1` the outcome was “inactive”.
With `COc1ccccc1OC` the outcome was “inactive”.
With `Oc1cccc2cccnc12` the outcome was “inactive”.
